The campaign covered roughly 360,000 compounds. About 9,100 (2.5%) were called active. Inconclusive results (about 4%) are left out. Only a selection was taken, and actives are over-represented in it overall. Unmarked numbers belong to inactive results. No stated cut-off is given here; in the data, active means max response below about -50%; inconclusive means no clear call, values can overlap the other calls; inactive means above that.

The values that follow come from PubChem BioAssay AID652054 (National Center for Advancing Translational Sciences (NCATS), 2013).
On the % scale 0 is the no-effect control and ±100 the full control effect.

Sequence of D(3) dopamine receptor (Homo sapiens) (P35462 whole entry, looked up): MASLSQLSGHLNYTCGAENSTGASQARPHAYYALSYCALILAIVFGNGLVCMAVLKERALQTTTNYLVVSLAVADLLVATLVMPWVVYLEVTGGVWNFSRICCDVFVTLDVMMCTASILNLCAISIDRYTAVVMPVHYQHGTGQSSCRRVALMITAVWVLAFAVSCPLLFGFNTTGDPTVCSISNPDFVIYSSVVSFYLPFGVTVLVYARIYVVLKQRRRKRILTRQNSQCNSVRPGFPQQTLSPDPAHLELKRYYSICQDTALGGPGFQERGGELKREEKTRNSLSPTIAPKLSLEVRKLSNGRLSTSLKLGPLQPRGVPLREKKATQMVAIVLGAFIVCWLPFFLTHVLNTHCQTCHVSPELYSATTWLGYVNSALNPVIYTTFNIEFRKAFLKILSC

This test deals with D(3) dopamine receptor (Homo sapiens) (UniProt P35462). Put plainly: qHTS of D3 Dopamine Receptor Antagonist: qHTS. The note with it: D3R cells, DiscoveRx beta-arrestin luminescence, antagonist mode; stronger effect = lower value. The gist of the method:
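Cells plated overnight at 1500 cells/well, then exposed to library compounds with dopamine controls for 90 minutes at 37 degrees C. DiscoveRx reagent added for 30–60 minutes at room temperature; luminescence read, quantitative HTS format.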
For `O=C1NC[C@H](CCCCN2CCN(CCc3ccccc3)C(=O)C2=O)N(CC2CCCCC2)C1=O`, the max response, negative = inhibition was 2.55%.

For the compound `CCOC(=O)N1CCN(S(=O)(=O)c2ccc(OC)cc2)CC1`, the max response, negative = inhibition was 3.43%.

With `CCCCN(C=O)c1c(CC)nc2c(OCc3ccccc3C(=O)OC)cccn12`, the max response, negative = inhibition is -3.94%.

With `CCn1c(=O)cc(OCC(=O)NCCCN2CCN(c3cccc(Cl)c3)CC2)c2ccccc21`, the max response, negative = inhibition is -69.4% (active).

Regarding `Cc1ccc(S(=O)(=O)N(C)C)cc1NC(=O)/C=C/c1cccs1`, the max response, negative = inhibition is -18.2%.

In the case of `CC(=O)Nc1cccc(-c2ccnc3c2CC(C)(C(=O)NCc2ccco2)O3)c1` (configuration not stated), the max response, negative = inhibition was -21.1%.

Turning to `O=NN(CCCl)C(=O)NCCc1cccc[n+]1[O-]`, the max response, negative = inhibition was -1.68%.

As for `Nc1cc(C(=O)N2CCN(c3ccccc3Cl)CC2)ccc1N1CC2CC(C1)c1cccc(=O)n1C2` (configuration not stated), the max response, negative = inhibition was 27.4%.

As for `CCCC(c1nnnn1C(C)(C)C)N1CCN(Cc2ccccc2)CC1` (configuration not stated), the max response, negative = inhibition is -5.41%.

As for `CCCS(=O)(=O)NC(=O)C1(C)CCCN(C(=O)c2cccs2)C1` (configuration not stated), the max response, negative = inhibition is -7.3%.

In the case of `CCC(c1nc2ccccc2[nH]1)n1c(=O)c(-c2cccs2)nc2ccccc21` (configuration not stated), the max response, negative = inhibition is -19.2%.

On to `NC(c1csc(NC(=O)Nc2ccccc2Oc2ccccc2)n1)c1ccccc1Cl` (configuration not stated), for which the max response, negative = inhibition is 46.2%.

In the case of `Nc1cccc(-c2cncc(N3CCN(Cc4ccccn4)CC3)n2)c1`, the max response, negative = inhibition was -4.86%.

In the case of `CC(OC(=O)c1ccc(NC(=O)CC#N)cc1)C(=O)Nc1ccc(S(=O)(=O)N2CCCC2)cc1` (configuration not stated), the max response, negative = inhibition was 2.56%.

On to `CC1Cc2ccccc2N1S(=O)(=O)c1cccc(C(=O)NCC(c2ccco2)N2CCCC2)c1` (configuration not stated), for which the max response, negative = inhibition is -17.2%.

Turning to `COC(=O)c1cc(NC(=O)Cc2ccccc2[N+](=O)[O-])ccc1Cl`, the max response, negative = inhibition is -7.17%.

For the compound `O=C1C2CCCN2C(=O)N1CCCCN1CCN(c2cccc(C(F)(F)F)c2)CC1` (configuration not stated), the max response, negative = inhibition was -115% (active).

With `COc1ccc(C(=NN)c2ccc(OC)cc2)cc1`, the max response, negative = inhibition is -10.2%.

As to `CC(=O)Nc1cncc(-c2ccccc2CO)n1`, the max response, negative = inhibition is 10.6%.

For the compound `Cc1ccc(Cc2c(-c3ccccc3)nc3ccc(Cl)cn23)cc1`, the max response, negative = inhibition was 5.55%.

`CCOC(=O)C1CCCCN1Cc1ccc(OC)c(OC)c1OC` (configuration not stated): the max response, negative = inhibition is -50.5% (active).

Regarding `N#Cc1ccc(CN2CCN(CC(=O)Nc3ccccc3C(=O)NC3CC3)CC2)cc1`, the max response, negative = inhibition was 1.04%.

Turning to `C[C@H](NS(=O)(=O)c1ccc(Cl)cc1)C(=O)OCC(=O)N1CCOCC1`, the max response, negative = inhibition was -16.5%.

On to `Cc1ccccc1Cn1c(C)c(C(=O)NCc2cccc(C(F)(F)F)c2)sc1=O`, for which the max response, negative = inhibition was -29.9%.

Turning to `Cc1cc(C)n(CC(O)CN(c2ccccc2)S(=O)(=O)c2ccc3ccccc3c2)n1` (configuration not stated), the max response, negative = inhibition is 10.5%.

Consider `COc1ccc(CNC(=O)CN2CCC(n3nnc4cc(F)ccc43)CC2)cc1`, for which the max response, negative = inhibition is -83.8% (active).

As for `Cc1ccc(NC(=O)CSc2sc3c(O)cc(=O)[nH]c3c2C#N)cc1C`, the max response, negative = inhibition was 12.7%.

`Cc1cc(C)n2c(NCc3ccccc3)c(CC(C)C)nc2n1`: the max response, negative = inhibition is 5.03%.

Regarding `CCc1nc2ccc(C(=O)N3CCN(S(=O)(=O)CC)CC3)cn2c1N(C=O)CCC(C)C`, the max response, negative = inhibition was -18.9%.

With `COc1ccc(C(=O)N2CCC(C(=O)Nc3ccc(C)cc3)CC2)cc1`, the max response, negative = inhibition was 9.09%.

Regarding `c1ccc(-c2cnc(CN3CCN(c4ccccc4)CC3)o2)cc1`, the max response, negative = inhibition was -58.1% (active).

As to `CCOC(=O)[C@]12CCCC=C1N(CCC1=CCCCC1)C(=O)[C@H](CC(=O)N1CCN(C(=O)c3ccco3)CC1)C2`, the max response, negative = inhibition was 0%.

`CNC(=O)C[C@H]1C(=O)N(Cc2ccccc2)C[C@@H]1CSC`: the max response, negative = inhibition is -17.4%.

On to `Brc1ccc2nc(-c3ccccc3)c(Cc3ccccc3)n2c1`, for which the max response, negative = inhibition was 23.1%.

For the compound `Clc1ccc(CN2CCCCCC2)cc1Cl`, the max response, negative = inhibition is -62.3% (active).

Regarding `CCCN(CC1COc2ccccc2O1)C(=S)Nc1ccc(C)cc1` (configuration not stated), the max response, negative = inhibition is -53.1% (active).

Regarding `COc1ccc(NC(=O)N(C)C[C@@H]2OCc3cn(nn3)CCCC(=O)N([C@H](C)CO)C[C@H]2C)c(OC)c1`, the max response, negative = inhibition was -1.72%.

Take `CN(C)CCNC(=O)c1cccc(-c2cnc3c(NC=O)cc(-c4cccc(C(F)(F)F)c4)cn23)c1`: the max response, negative = inhibition was 0%.

With `C[C@@H]1CN([C@@H](C)CO)C(=O)c2cc(Br)cnc2O[C@H]1CN(C)Cc1ccc(-c2ccccc2)cc1`, the max response, negative = inhibition was 24.5%.

Regarding `Cc1ccc(F)c(S(=O)(=O)NC(=O)C2(C)CCN2C(=O)CCc2cccs2)c1` (configuration not stated), the max response, negative = inhibition is -4.74%.

Consider `CC(C)(C)S(=O)N1Cc2cc(C(=O)NCCCN3CCOCC3)nc(-c3cccc(-c4cc5ccccc5o4)c3)c2[C@H]1CCO` (some centres not stated), for which the max response, negative = inhibition was 9.3%.

For `Oc1[nH]c2ccccc2c1N=Nc1c(F)c(F)c(F)c(F)c1F`, the max response, negative = inhibition is 17.9%.

With `O=C(NCCNc1ccc([N+](=O)[O-])cc1)c1cccc2c(Br)cccc12`, the max response, negative = inhibition was -58.2% (active).

As for `Cc1ccc(-c2nc3c(Cl)cc(C(F)(F)F)cn3c2Cc2cccc(Cl)c2)cc1`, the max response, negative = inhibition is 50.6%.

With `O=C(O)c1ccc(/C=C2\SC(=S)N(NC(=O)c3ccc(Br)cc3)C2=O)cc1`, the max response, negative = inhibition was -21.3%.

In the case of `O=C(N/N=C/c1cc(Cl)cc([N+](=O)[O-])c1O)C(O)(c1ccccc1)c1ccccc1`, the max response, negative = inhibition is -89.3% (active).

Consider `Cc1ccc(OCC(=O)Oc2ccccc2[N+](=O)[O-])cc1`, for which the max response, negative = inhibition is 0.0069%.
